From publication PMC5540273 (PLoS ONE, 2017)

tested on: CDKL2; conditions: concentration: 1 μM,replicates: in singlicate; n = 1
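Further: KINOMEscan kinase panel screen.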

Row | Structure (SMILES) | %Inh [%]
1 | Cc1cc(C(=O)Nc2ccc(Oc3ccc4nc(NC(=O)C5CC5)cn4n3)cc2)nn1-c1ccccc1 | 94
2 | CN(C)CC(O)COc1ccc(Nc2nccc(-c3cnn4nc(N5CCOCC5)ccc34)n2)cc1 (stereo not drawn) [GW767488] | 100
3 | CCN(CC)CCOc1ccc(Nc2ncc3cc(-c4c(Cl)cccc4Cl)c(=O)n(C)c3n2)cc1 [SB-601273] | 100
4 | Cc1cc2cn[nH]c2cc1-c1cccc2c(N)c(C(N)=O)nnc12 | 28
5 | O=C(NCCNc1ccnc(NCc2ccc(F)cc2)n1)c1cc2ccccc2s1 [GSK1379944] | 25
6 | COc1ccc(C[C@@H](CN)NC(=O)c2cc(Br)c(-c3ccnc4[nH]ccc34)s2)cc1.Cl.Cl [GSK1389063] | 40
7 | CN(C)CCOc1ccc(-c2cc(-c3c[nH]nc3-c3ccccn3)ccn2)cc1 [GW835314] | 0
8 | Cl.Cl.NC[C@H](CC1CCCCC1)NC(=O)c1cc(Br)c(-c2ccnc3[nH]ccc23)s1 [GSK1581427] | 18
9 | Cl.Oc1cc(-c2nc(-c3ccccc3)[nH]c2-c2ccncc2)ccc1Cl [SB-386023] | 0
10 | Cc1ccc2c(-c3ccncc3)c(-c3ccc(F)cc3)nn2c1.Cl [GW461484] | 12
11 | Nc1nc(Nc2ccccc2)cc(-c2ccc3c(N)n[nH]c3c2)n1 [GSK2225749] | 15
12 | C[C@@H](Oc1cc(-c2cnn(C3CCNCC3)c2)cnc1N)c1c(Cl)ccc(F)c1Cl | 22
13 | C=CC(=O)Nc1cc2c(Nc3ccc(F)c(Cl)c3)ncnc2cc1OCCCN1CCOCC1 [GW781483] | 0
14 | Cc1ccc(-n2nc(C(C)(C)C)cc2NC(=O)Nc2ccc(OCCN3CCOCC3)c3ccccc23)cc1 [GW839464] | 0
15 | CC(C)Nc1cc(-c2ccc3c(N)n[nH]c3c2)nc(N)n1 [GSK2221681] | 0
16 | Cl.Cl.NC[C@H](Cc1ccc(C(F)(F)F)cc1)NC(=O)c1cc(Br)c(-c2ccnc3[nH]ccc23)s1 [GSK1487252] | 0
17 | CCN(CC)CCCCNc1ncc2cc(-c3c(Cl)cccc3Cl)c(NC(=O)NC(C)(C)C)nc2n1 | 0
18 | C[C@@H]1CCN(C(=O)CC#N)C[C@@H]1N(C)c1ncnc2[nH]ccc12 | 0
19 | Cc1n[nH]c2ccc(-c3cc(OC[C@@H](N)Cc4ccccc4)cnc3-c3ccoc3)cc12.O=C(O)C(F)(F)F.O=C(O)C(F)(F)F [GSK507358] | 57
20 | O=C(NCCCN1CCOC1=O)c1cnc(NCc2cc(Cl)ccc2Cl)nc1NC1CCCC1 | 13
21 | Cl.Cl.Nc1nc(-c2ccc3c(N)n[nH]c3c2)cc(N2CCCC(NC(=O)c3ccccc3)C2)n1 (stereo not drawn) [GSK2286775] | 5
22 | Cc1occc1-c1nc(N)c(OC[C@@H](N)Cc2c[nH]c3ccccc23)cc1-c1cc2c(C)n[nH]c2cn1 [GSK1660450] | 17
23 | CCn1c(-c2nonc2N)nc2c(C#CC(C)(C)O)nc(OCCN)cc21.Cl.Cl [GSK902056] | 21
24 | CNC(=O)c1ccccc1Sc1ccc2c(/C=C/c3ccccn3)n[nH]c2c1 | 28
25 | CC(C)N1C(=O)Cc2cc(Nc3ncc(C(F)(F)F)c(NCc4cccc(S(C)(=O)=O)c4)n3)ccc21 | 19
26 | C[C@H]1Oc2cc(cnc2N)-c2c(nn(C)c2C#N)CN(C)C(=O)c2ccc(F)cc21 | 0
27 | NC(=O)c1cc(-c2ccccc2)cc2c(C3CCNCC3)c[nH]c12 [GSK301362] | 30

tested on: CDKL3; conditions: concentration: 1 μM,replicates: in singlicate; n = 1

Row | Structure (SMILES) | %Inh [%]
28 | Cc1cc(C(=O)Nc2ccc(Oc3ccc4nc(NC(=O)C5CC5)cn4n3)cc2)nn1-c1ccccc1 | 23
29 | CN(C)CC(O)COc1ccc(Nc2nccc(-c3cnn4nc(N5CCOCC5)ccc34)n2)cc1 (stereo not drawn) [GW767488] | 99
30 | CCN(CC)CCOc1ccc(Nc2ncc3cc(-c4c(Cl)cccc4Cl)c(=O)n(C)c3n2)cc1 [SB-601273] | 6
31 | Cc1cc2cn[nH]c2cc1-c1cccc2c(N)c(C(N)=O)nnc12 | 0
32 | O=C(NCCNc1ccnc(NCc2ccc(F)cc2)n1)c1cc2ccccc2s1 [GSK1379944] | 0
33 | COc1ccc(C[C@@H](CN)NC(=O)c2cc(Br)c(-c3ccnc4[nH]ccc34)s2)cc1.Cl.Cl [GSK1389063] | 62
34 | CN(C)CCOc1ccc(-c2cc(-c3c[nH]nc3-c3ccccn3)ccn2)cc1 [GW835314] | 12
35 | Cl.Cl.NC[C@H](CC1CCCCC1)NC(=O)c1cc(Br)c(-c2ccnc3[nH]ccc23)s1 [GSK1581427] | 0
36 | Cl.Oc1cc(-c2nc(-c3ccccc3)[nH]c2-c2ccncc2)ccc1Cl [SB-386023] | 22
37 | Cc1ccc2c(-c3ccncc3)c(-c3ccc(F)cc3)nn2c1.Cl [GW461484] | 0
38 | Nc1nc(Nc2ccccc2)cc(-c2ccc3c(N)n[nH]c3c2)n1 [GSK2225749] | 0
39 | C[C@@H](Oc1cc(-c2cnn(C3CCNCC3)c2)cnc1N)c1c(Cl)ccc(F)c1Cl | 24
40 | C=CC(=O)Nc1cc2c(Nc3ccc(F)c(Cl)c3)ncnc2cc1OCCCN1CCOCC1 [GW781483] | 11
41 | Cc1ccc(-n2nc(C(C)(C)C)cc2NC(=O)Nc2ccc(OCCN3CCOCC3)c3ccccc23)cc1 [GW839464] | 100
42 | CC(C)Nc1cc(-c2ccc3c(N)n[nH]c3c2)nc(N)n1 [GSK2221681] | 0
43 | Cl.Cl.NC[C@H](Cc1ccc(C(F)(F)F)cc1)NC(=O)c1cc(Br)c(-c2ccnc3[nH]ccc23)s1 [GSK1487252] | 0
44 | CCN(CC)CCCCNc1ncc2cc(-c3c(Cl)cccc3Cl)c(NC(=O)NC(C)(C)C)nc2n1 | 16
45 | C[C@@H]1CCN(C(=O)CC#N)C[C@@H]1N(C)c1ncnc2[nH]ccc12 | 15
46 | Cc1n[nH]c2ccc(-c3cc(OC[C@@H](N)Cc4ccccc4)cnc3-c3ccoc3)cc12.O=C(O)C(F)(F)F.O=C(O)C(F)(F)F [GSK507358] | 0
47 | O=C(NCCCN1CCOC1=O)c1cnc(NCc2cc(Cl)ccc2Cl)nc1NC1CCCC1 | 29
48 | Cl.Cl.Nc1nc(-c2ccc3c(N)n[nH]c3c2)cc(N2CCCC(NC(=O)c3ccccc3)C2)n1 (stereo not drawn) [GSK2286775] | 0
49 | Cc1occc1-c1nc(N)c(OC[C@@H](N)Cc2c[nH]c3ccccc23)cc1-c1cc2c(C)n[nH]c2cn1 [GSK1660450] | 0
50 | CCn1c(-c2nonc2N)nc2c(C#CC(C)(C)O)nc(OCCN)cc21.Cl.Cl [GSK902056] | 0
51 | CNC(=O)c1ccccc1Sc1ccc2c(/C=C/c3ccccn3)n[nH]c2c1 | 0
52 | CC(C)N1C(=O)Cc2cc(Nc3ncc(C(F)(F)F)c(NCc4cccc(S(C)(=O)=O)c4)n3)ccc21 | 0
53 | C[C@H]1Oc2cc(cnc2N)-c2c(nn(C)c2C#N)CN(C)C(=O)c2ccc(F)cc21 | 5
54 | NC(=O)c1cc(-c2ccccc2)cc2c(C3CCNCC3)c[nH]c12 [GSK301362] | 0
